Tests used:
Type in all cases: functional
[1] = target: Solute carrier family 2, facilitated glucose transporter member 1 (Homo sapiens) (UniProt P11166); test: ST_JUDE_LEISH: Cytotoxicity at 2uM final concentration against transgenic Leishmania Mexicana promastigotes LmGLUT1 that are glucose transport deficient and complemented with the human glucose transporter GLUT1. Activity is measured by DNA content using SYBR green in vitro
[2] = target: Hexose transporter 1 (Plasmodium falciparum) (UniProt O97467); test: ST_JUDE_LEISH: Cytotoxicity at 2uM final concentration against transgenic Leishmania Mexicana promastigotes LmPfHT that are glucose transport deficient and complemented with the Plasmodium falciparum hexose transporter. Activity is measured by DNA content using SYBR green in vitro
[3] = target: Glucose transporter (Leishmania mexicana) (UniProt O61059); test: ST_JUDE_LEISH: Cytotoxicity at 2uM final concentration against transgenic Leishmania Mexicana promastigotes LmGT2 that are glucose transport deficient and complemented with the L. Mexicana glucose transporter 2. Activity is measured by DNA content using SYBR green in vitro

Sequence of Solute carrier family 2, facilitated glucose transporter member 1 (Homo sapiens) (P11166 whole entry): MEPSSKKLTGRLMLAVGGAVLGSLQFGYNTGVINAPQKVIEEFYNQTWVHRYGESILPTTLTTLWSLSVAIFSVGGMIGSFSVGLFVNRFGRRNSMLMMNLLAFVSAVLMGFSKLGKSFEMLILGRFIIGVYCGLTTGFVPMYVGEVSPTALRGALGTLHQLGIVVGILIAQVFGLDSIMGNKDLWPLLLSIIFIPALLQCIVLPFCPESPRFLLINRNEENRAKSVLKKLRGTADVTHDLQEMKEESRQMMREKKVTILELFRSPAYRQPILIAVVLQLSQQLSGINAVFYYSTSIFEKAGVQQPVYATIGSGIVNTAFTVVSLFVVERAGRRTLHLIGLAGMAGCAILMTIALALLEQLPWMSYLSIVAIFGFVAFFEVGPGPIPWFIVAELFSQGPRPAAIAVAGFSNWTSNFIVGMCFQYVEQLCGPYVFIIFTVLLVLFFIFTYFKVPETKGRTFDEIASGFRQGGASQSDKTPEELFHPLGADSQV

Row | Structure (SMILES) | inhibition [1] [%] | inhibition [2] [%] | inhibition [3] [%]
1 | Cc1cc(N2CCCN(CC3CCCCC3)CC2)nc(Nc2ccc(Br)cc2)n1 | 1.81 | 6.86 | -2.12
2 | Oc1ccc(Cl)cc1CN1CCCC(COC(c2ccc(F)cc2)c2ccc(F)cc2)C1 (centres undefined) | 0.85 | 1.7 | -2.44
3 | CCN(CC)CCNC(=O)c1ccc(NC(=O)c2cn(-c3ccccc3)nc2-c2cccs2)cc1 | 5.46 | 4.01 | 6.19
4 | CCN1CCC(NCc2ccc(-c3ccc(Cl)s3)cc2)CC1 | -1.87 | -1.38 | -1.7
5 | CCCCN1CC[C@@H](CCC(O)c2ccnc3ccc(OCCC(C)C)cc23)[C@@H](CC)C1 (some centres undefined) | 1.18 | 4.04 | 3.24
6 | CC(=O)Nc1ccc(CCNC(C)Cc2ccc(C(=O)Nc3ccc(CC(C)NCCc4cccc(Cl)c4)cc3)cc2)cc1 (centres undefined) | 2.17 | -1.77 | 0.98
7 | N#Cc1ccc(/C=C/C(=O)NCCCCCN2CCCN(C(=O)Nc3ccc(Cl)c(C(F)(F)F)c3)CC2)cc1 | 1.18 | 1.14 | 1.57
8 | Cc1cc(NC(=O)NCCN2CCC(NC(=O)c3cccc(Br)c3)C2)c2ccccc2n1 (centres undefined) | 0.36 | 0.24 | 2.62
9 | Cc1cccc(CCCNC(=O)CN(c2cccc(C(F)(F)F)c2)S(=O)(=O)c2ccc(C(F)(F)F)cc2)c1 | 5.38 | 4.48 | 4.63
10 | O=C(Nc1cccc(-c2ccc(-c3nc4ccccc4[nH]3)cc2)c1)c1cccnc1 | 6.47 | 0.4 | -0.92
11 | Cc1cccc2nc(-c3ccc(-c4cccc(CNCc5ccc(S(C)(=O)=O)cc5)c4)s3)[nH]c12 | 12.5 | 9.13 | 9.52
12 | Cc1cc(=O)c(-c2ccc(OCc3ccc(OC(F)(F)F)cc3)cc2)c(C)[nH]1 | 7.02 | 4.41 | 2.08
13 | N=C(N)c1ccc(C=Cc2ccc(C(=N)N)cc2O)cc1 | -0.26 | -0.04 | -0.9
14 | Cc1cc(C(=O)Nc2nc(-c3ccccn3)nc3ccsc23)no1 | 75.8 | 75.1 | 68.5
15 | CC(=O)Nc1ccc(CN2CCC(NC(=O)c3ccc(-c4cccc(F)c4)s3)CC2)cc1 | 1.73 | 0.06 | 0.34
16 | COc1cc2nc(NCCc3ccccc3)nc(NCCCc3ccccc3)c2cc1OC | 6.89 | 10.1 | 2.36
17 | COc1ccc2nccc(N3CCC(CCNCc4ccc5c(n4)NC(=O)CO5)CC3)c2c1 | 1.72 | 5.22 | -0.63
18 | COc1cc2c(cc1N(C(C)C)S(=O)(=O)c1sc3ccc(Cl)cc3c1C)CCNCC2 | 43.3 | 10.2 | 3.21
